Over roughly 39,000 sequences, “fluorescence intensity (a.u.)” has its median near 4,300; the highest 2% begin near 39,000. For the sample, the highest values were picked, then their nearest neighbours and some sequences at random.

This experiment addresses T1, OsSMF1 (Oryza sativa, UniProt Q6ZLB0 1-436).
T1 sequence: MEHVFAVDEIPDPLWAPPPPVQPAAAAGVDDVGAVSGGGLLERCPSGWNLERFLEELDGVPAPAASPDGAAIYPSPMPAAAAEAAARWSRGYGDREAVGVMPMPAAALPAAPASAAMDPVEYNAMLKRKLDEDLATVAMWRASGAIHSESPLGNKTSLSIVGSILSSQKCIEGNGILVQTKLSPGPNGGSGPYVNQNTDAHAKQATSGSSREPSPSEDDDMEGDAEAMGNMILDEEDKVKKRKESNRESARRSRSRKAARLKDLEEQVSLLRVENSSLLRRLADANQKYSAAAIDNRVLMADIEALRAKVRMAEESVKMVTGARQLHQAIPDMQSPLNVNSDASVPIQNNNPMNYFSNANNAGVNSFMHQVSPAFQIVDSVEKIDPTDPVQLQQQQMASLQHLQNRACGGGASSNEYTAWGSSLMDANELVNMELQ
In words: protein-binding microarray (RPBM); PBS, 2% BSA, 51.3 ng/ul salmon testes DNA, 50 uM zinc acetate, 200 nM TF, 25 C, 1 h; high values mean tight binding. The conditions noted are these: protein: recombinant; tags: N-terminal polyhistidine and DsRed monomer fusion (pET32a); chain copies: 2; label: CyDye5-dUTP incorporated in the synthesized complementary strand; 3' TTTTT single-stranded linker to array surface; dsDNA, one strand shown. The method in brief:
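Transcription factors were each fused at the N-terminus to a polyhistidine tag plus DsRed and expressed in E. coli BL21-CodonPlus before Ni–NTA purification. Binding to a double-stranded custom Agilent array was carried out with 200 nM protein at 25 °C for 1 h in PBS, 2% BSA, salmon testes DNA and 50 µM zinc acetate. The binding signal is per-feature fluorescence intensity, in arbitrary units, on an Axon 4000B scanner.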
As to “GTAAGTTGAATGATGTCATATATTTAATTTTACGGTAAGTCGGAGTCACCTAGTGCAG”, the binding signal is 6940 fluorescence intensity (a.u.).

On to “CTCCTTGACAACCAGCACCGATCCCTGAGTCACCCAACGACGGAGTCACCTAGTGCAG”, for which the binding signal was 6120 fluorescence intensity (a.u.).

Turning to “ACACAGATCTGCAACCAAAACAAATGCAACACTAAACACCCGGAGTCACCTAGTGCAG”, the binding signal was 26100 fluorescence intensity (a.u.).

For “GATAGGAGGGGATAACTTGTTTCATATTTTGTGCCGGGTTCGGAGTCACCTAGTGCAG”, the binding signal is 3710 fluorescence intensity (a.u.).

As for “ATAACGGTGCTAATCTACTGGTGACTGTGCCTGGTGGTGGCGGAGTCACCTAGTGCAG”, the binding signal was 4380 fluorescence intensity (a.u.).

Consider “GAGAGAAGATAGTAGTGGTAGTAGTAGCTGAGCTGTGTCACGGAGTCACCTAGTGCAG”, for which the binding signal is 3360 fluorescence intensity (a.u.).

For the sequence “CCTTCCACATATGCTCATTCGAAAGTAACAAATTCACTCGCGGAGTCACCTAGTGCAG”, the binding signal is 3190 fluorescence intensity (a.u.).

With “CTTCTCTTATTGTTTGTGTCATTTTCATTTATGTCCTTGTCGGAGTCACCTAGTGCAG”, the binding signal was 3940 fluorescence intensity (a.u.).

Regarding “CTCCATCTCGCAGTCGCAGTGCCAGCTAAGGCCTTGTACACGGAGTCACCTAGTGCAG”, the binding signal was 3240 fluorescence intensity (a.u.).

Consider “AGGATTTCATGTGTTTTGGTTAACATATTCATGTGTGTCTCGGAGTCACCTAGTGCAG”, for which the binding signal was 3500 fluorescence intensity (a.u.).

For “CTACCAGACCCGTGGGCCGGCTCTGCCTCGCCTAATCCAGCGGAGTCACCTAGTGCAG”, the binding signal is 47000 fluorescence intensity (a.u.).

“CCCAGCACCCTACTACACCAACATACTCCTACGTGGAGCACGGAGTCACCTAGTGCAG”: the binding signal was 6040 fluorescence intensity (a.u.).

For “GACGTGGTAAGTTAACTTGGTTAAAATGTGCTGACGTGGTCGGAGTCACCTAGTGCAG”, the binding signal was 24700 fluorescence intensity (a.u.).

“GACGGCGCGGTCGACCCGCCGTCTGCCACGTCAGCTTGCCCGGAGTCACCTAGTGCAG”: the binding signal was 27400 fluorescence intensity (a.u.).

Regarding “AGGGCTATCTGCTATCTCATCTTGTATGACAAAGATTGATCGGAGTCACCTAGTGCAG”, the binding signal is 65500 fluorescence intensity (a.u.).

For the sequence “TGAACATGCCCATTGTTACTCATTCCTAATACTATAGGAACGGAGTCACCTAGTGCAG”, the binding signal was 42200 fluorescence intensity (a.u.).

Turning to “GTTGGAGATGCTCTGAGAAACGCATATGTGGATGGTCTTACGGAGTCACCTAGTGCAG”, the binding signal is 48100 fluorescence intensity (a.u.).

In the case of “CGAGCCGCCTCCGCCACCGCCGCCTCCTTCCGACCAGCCGCGGAGTCACCTAGTGCAG”, the binding signal was 3530 fluorescence intensity (a.u.).

As to “TTTAGCTCTCGTCGATGTGGTGTTTGTTGGGTTTTCCCTTCGGAGTCACCTAGTGCAG”, the binding signal is 3670 fluorescence intensity (a.u.).

In the case of “GGTTGAATCAAATTGTTCCTCTGTTACACTTACACATCATCGGAGTCACCTAGTGCAG”, the binding signal is 3250 fluorescence intensity (a.u.).

“CCCGAAGCGGATTCGCGCACGGAAACCCACAGTCGATTCTCGGAGTCACCTAGTGCAG”: the binding signal was 3590 fluorescence intensity (a.u.).

For “TTTTAGTATATTTATATACTTTGTGCAAGGTGACATGTACCGGAGTCACCTAGTGCAG”, the binding signal is 3440 fluorescence intensity (a.u.).

For “ATAACAGCGGGCCTTACGTGTACATGATAGTATATAGTACCGGAGTCACCTAGTGCAG”, the binding signal was 7000 fluorescence intensity (a.u.).

Values taken from publication PMC7819943, “Rice protein-binding microarrays: a tool to detect cis-acting elements near promoter regions in rice”.
